Bioassay records from PubChem BioAssay.
The full list was thinned out, with hits kept by preference.
VCAM1 pot = TNF alpha stimulated VCAM1 expression potentiation; activation, % at 2 µM; HUVEC TNFa-stimulated VCAM-1 immunofluorescence, high-content imaging; scaled per plate to unstimulated/TNFa-only wells; 93,000 compounds, 0.19% hits; AID 808;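 active means activation above the screen mean plus 3 SD, with well images confirming the hit on visual review, cut at about 28% in these data, passing the limit was not always enough; inconclusive means activation above that limit but images do not confirm it; inactive means activation not above that limit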;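 further: signal is the number of cytoplasmic VCAM-1 stained grains per positive cell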
VCAM1 pot conf = potentiators of TNFa-induced VCAM1 expression, confirmation, imaging, HUVEC, triplicate retest; shares compounds with VCAM1 pot; HUVEC TNFa-stimulated VCAM-1 immunofluorescence imaging; activation, % at 2 µM; 230 tested, under 10 active;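 active means activation above 30% in triplicate retests at 2 µM, then confirmed by visual review of the well images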;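 further: scaled per plate between unstimulated and TNFa-stimulated DMSO control wells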
* = called active by the depositor; ? = inconclusive.

SMILES | VCAM1 pot | others
CC(=O)Nc1c(C(=O)N2CCCCCC2)cnn1-c1ccccc1Cl | -12
c1ccc(-c2nnc3sc(-c4ccncc4)nn23)cc1 | -7
CCOc1ccc(-c2nc(-c3cccnc3)no2)cc1 | 3
Cc1ccc(CCN2CC(C(=O)NCCCOC(C)C)CC2=O)cc1 (stereo not drawn) | 2
O=C(NC(Cc1ccccc1)C(=O)O)c1ccc(S(=O)(=O)N2CCCCC2)cc1 (stereo not drawn) | -4
Clc1cccc(OCCn2cncn2)c1Cl | ? | VCAM1 pot conf=-10
COc1ccc(CCNC(=O)NC23CC4CC(CC(C4)C2)C3)cc1OC | 9
CC1CC1C(=O)OCC(=O)NC(=O)NCc1ccco1 (stereo not drawn) | -31
Cc1ccccc1OC(=O)n1c(=S)oc2cc(Cl)ccc21 | -7
CCOc1cc2[nH]c(=S)n(CCCC(=O)NCc3ccco3)c(=O)c2cc1OCC | -2
Cc1[nH]n(-c2ccc([N+](=O)[O-])cc2)c(=O)c1N=Nc1nc2ccccc2s1 | -52
O=C(CSCCO)Nc1cc(C(F)(F)F)ccc1Cl | 6
CC(C)(C)c1ccc(/C=C/C(=O)NC2=NCCS2)cc1 | -10
COc1ccc(C(=S)N2CCN(C)CC2)cc1Br | 38* | VCAM1 pot conf=-22
CCOC(=O)c1cnn(-c2nc3c(C)cccc3s2)c1C | -92
Cn1ccnc1SCC(=O)Nc1ccc2ccccc2c1 | 32
CCOc1ccc(S(=O)(=O)NCCC(=O)NCc2ccco2)cc1 | 1
CCC(C(=O)N1CCN(c2cccc(Cl)c2)CC1)c1ccccc1 (stereo not drawn) | -1
CC(C)N(CCc1ccncc1)C(=O)Nc1ccc(Cl)c(Cl)c1 | 38* | VCAM1 pot conf=-3
N#Cc1c(NC(=O)CCC(=O)O)sc2c1CCCC2 | ? | VCAM1 pot conf=-13
CCCSC1=C(C#N)C(c2cccnc2)C(C(=O)OCC)=C(c2ccccc2)N1 (stereo not drawn) | 18
Nc1ccccc1NC(=O)c1ccccc1 | -2
COc1ccc(CN(CC(=O)NCC2CCCO2)C(=O)CNS(=O)(=O)c2ccc(C)cc2)cc1 (stereo not drawn) | 18
C1CSC2(N1)C1CC3CC2CC(C1)C31NCCS1 (stereo not drawn) | -9
Cc1nc2sc(C(c3ccc(Cl)cc3)N3CC(C)OC(C)C3)c(O)n2n1 (stereo not drawn) | -36
SMILES | VCAM1 pot | others
COc1ccccc1N1CCN(C(=O)CSc2ccc3c(C)cc(C)nc3n2)CC1 | -5
Cc1ccc(N2CC(C(=O)Nc3ccccc3C(=O)NC3CCCCC3)CC2=O)cc1C (stereo not drawn) | 19
Cc1ccc(N2CC(C(=O)Nc3ccccc3C(=O)NC3CCCCC3)CC2=O)cc1 (stereo not drawn) | 21
Cn1c(Cn2nnc3ccccc32)nnc1SCC(=O)N1CCc2ccccc21 | 7
Cc1cc(C)n(C(=O)COc2ccc(Cl)cc2Cl)n1 | 43* | VCAM1 pot conf=-12
Cn1c(SCC(=O)NC2CC2)nnc1-c1cccc(NC(=O)c2ccccc2F)c1 | 0
O=C(Nc1cnn(Cc2ccc(Cl)c(Cl)c2)c1)C12CC3CC(CC(C3)C1)C2 | -18
COc1ccc(Br)cc1-c1noc(-c2ccccc2)n1 | 2
NCCN1CCN(CCN)CC1 | -94
Cc1ccccc1/C(N)=N/OC(=O)/C=C/c1ccccc1 | 38* | VCAM1 pot conf=-13
NS(=O)(=O)c1ccc(CCNC(=O)C2CCCCC2)cc1 | 33* | VCAM1 pot conf=-13
Cc1ccc(S(=O)(=O)NC(C)(C)CSc2nnc(N)s2)cc1 | 3
O=[N+]([O-])c1ccc2nc(-c3ccccc3)n(OCc3ccc(Cl)cc3)c2c1 | 2
CCn1c(=O)cc(OCC(=O)NCc2ccco2)c2ccccc21 | -72
C=CCn1c(SC(C)C(=O)NC2(C#N)CCCCC2)nnc1-c1ccc(OC)cc1 (stereo not drawn) | 16
O=C(CSc1cccc2cccnc12)OCC(=O)c1ccccc1 | -9
O=c1cc(C(Cl)(Cl)Cl)oc2c1ccc1ccccc12 | -80
CCOC(=O)c1ccc(-n2c(=S)sc3c(=O)[nH]c(C)nc32)cc1 | -87
COCCNC(=O)C(OC(=O)c1cccs1)c1ccccc1 (stereo not drawn) | -3
CCOC(=O)c1cnn(-c2nc(-c3ccc(C)cc3)cs2)c1C(F)(F)F | -96
O=C(O)c1ccc(NC(CSCc2cccc(F)c2)C(=O)O)c([N+](=O)[O-])c1 (stereo not drawn) | 3
CCc1nc(SCC(=O)N2c3ccccc3CC2C)c2c(C)c(C)sc2n1 (stereo not drawn) | 0
COC(=O)C1=C(CSc2nnnn2C)NC(=O)NC1c1cc(C)ccc1C (stereo not drawn) | 12
CCOC(=O)c1ccc(Nc2c(CC)c(C)nc3ncnn23)cc1 | ? | VCAM1 pot conf=-8
COc1cc(OC)cc(C(=O)n2nc(C)cc2C)c1 | -7
SMILES | VCAM1 pot | others
CCCCP(=O)(CCCC)Cc1ccccc1O | -6
CC1CCN(C(=O)Cn2c(=O)n(CCc3ccccc3)c(=O)c3ccccc32)CC1 | ? | VCAM1 pot conf=-27
Cc1[nH]n(-c2ccc([N+](=O)[O-])cc2)c(=O)c1C=NCCN1CCN(C(=O)c2cccc(F)c2)CC1 | -6
CC1(C(=O)O)Cc2ccccc2C(=O)O1 (stereo not drawn) | -6
CCOC(=O)COc1ccc(S(=O)(=O)NCCC2=CCCCC2)cc1 | 48* | VCAM1 pot conf=-6
COc1ccc(OCC(=O)Sc2ccc(C)cc2)cc1 | 7
CCCCOCCCNC(=O)c1cccs1 | -90
CC(=O)Nc1ccc(S(=O)(=O)N2CCN(C(=O)c3cccnc3)CC2)cc1 | 6
C/C(=N\NC(=O)Cc1cccn1C)c1ccc2ccccc2c1 | ? | VCAM1 pot conf=-4
C=CCn1c(-c2cccc(OC)c2)nc2nc3ccccc3nc21 | -5
O=c1c(Cc2ccc(F)cc2)c(O)ccn1Cc1ccc(Cl)cc1Cl | 6
Cc1nc(-c2cccnc2)sc1C(N)=O | -4
O=C(NCCCCNC(=O)c1cccnc1)c1cccnc1 | ? | VCAM1 pot conf=-12
CC(C)OC(=O)c1c(-c2ccc(C(C)C)cc2)csc1NC(=O)C1CCCO1 (stereo not drawn) | -8
CCOc1cc(N2CCOCC2)c(OCC)cc1NC(=O)CC12CC3CC(CC(C3)C1)C2 | 3
CN1CCN(S(=O)(=O)c2ccc(Br)c3nsnc23)CC1 | -10
C/C=C/c1ccc(OCCn2cncn2)c(OC)c1 | -10
CCn1cc(Br)c(C(=O)N2CCN(c3ccccc3)CC2)n1 | 34
COc1ccccc1CN(Cc1ccco1)S(=O)(=O)c1ccc(-n2cnnn2)c(OC)c1 | 43* | VCAM1 pot conf=-19
Cc1cccc(N2CCN(C(=O)NCc3ccc(Cl)cc3)CC2)c1 | -17
COc1ccc(C2=CC(=O)OC3(CCCCC3)O2)cc1 | 9
CCc1ccccc1NC(=O)c1nnn(CC(=O)Nc2cccc(C)c2C)c1N | -4
CC(C)(C)NS(=O)(=O)c1ccc(CCC(=O)N2CCCCC2)cc1 | -27
CCOC(=O)c1ccc(-n2[nH]c(-c3ccccc3)cc2=O)cc1 | 5
Cc1ccnc(NC(=O)COC(=O)C2COc3ccccc3O2)n1 (stereo not drawn) | -7
SMILES | VCAM1 pot | others
CCN(C1CCCCC1)S(=O)(=O)c1cn(C)c(=O)n(C)c1=O | -2
CC1(C)CC(=O)c2cnc(N3CCc4ccccc4C3)nc2C1 | 6
COCCNC(=O)C(c1cccs1)N(C(=O)Cn1nnc2ccccc21)c1ccc(OC)cc1 (stereo not drawn) | -9
Cc1nonc1NC(=O)c1ccc(Cl)c(S(=O)(=O)N2CCCCC2)c1 | -2
COc1ccc2oc(=O)c(C(=O)n3ccc(C)n3)cc2c1 | 0
CC(C)c1cc(C(=O)NCc2ccco2)no1 | -10
CN(C)C(=O)c1ccccc1-c1ccccc1 | 8
C=CCOn1c(=O)c(=O)n(OCc2ccccc2)c2ccccc21 | 96* | VCAM1 pot conf=-15
CNc1nc(Oc2ccc(=O)n(C)n2)nc(N2CCOCC2)n1 | 9
CN(C)c1oc(-c2ccccc2Cl)nc1C#N | 41* | VCAM1 pot conf=5
